Values joined by “and” are separate entries in the source; they are usually repeats but may differ in a detail not shown here. Equal values may be shown once. Inconclusive results are not listed. Active and inactive are the calls of the source. Unless noted, calls come from the whole dose curve; as a rule, active = well fitted curve in the direction sought with a large enough effect in the repeat runs; inconclusive = weak or mixed curves; inactive = no such curve, though single readings can be large; an effect the other way counts as inactive or inconclusive.
Tests used:
[1] = target: Thyrotropin-releasing hormone receptor (Homo sapiens) (UniProt P34981); assay: qHTS assay to identify small molecule agonists of the thyrotropin-releasing hormone receptor (TRHR) signaling pathway (AID 1346891; calls by dose curve; note: series mostly up to about 58 µM)
Method in brief: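 HEK293 cells expressing TRHR plated 18 h at 37 C/5% CO2, calcium dye-loaded 2 h at 37 C, then compound added (agonist mode); kinetic calcium fluorescence read 3 min at 1 s intervals; 15 concentrations in triplicate.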

[2] = Human pregnane X receptor (PXR) small molecule agonists, qHTS cell viability counter screen (AID 1346977); note: nearly all actives have a fitted effect of over 50% in size; note: potency is the fitted concentration of half-maximal effect
Method in brief: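 PXR-Luc HepG2 cells (2,000/well, 5% charcoal-stripped FBS) preincubated 5 hr, then exposed to compounds 24 hr at 37 C. Viability read in the same wells by CellTiter-Fluor fluorescence, reagent added at 23 hr, 1 hr incubation.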

[3] = Caspase-3/7 induction in HepG2 cells by small molecules, qHTS assay (AID 1346978); note: nearly all actives have a fitted effect of over 15% in size; note: potency is the fitted concentration of half-maximal effect
Method in brief: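 Wild-type HepG2 cells, 2,000/well, settled 5 hr at 37 C and 5% CO2, then compound-treated for 17 hr; caspase-3/7 activity read by luminescent Caspase-Glo 3/7 after 30 min at room temperature.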

[4] = Caspase-3/7 induction in CHO-K1 cells by small molecules, qHTS cell viability counter screen (AID 1346979); note: nearly all actives have a fitted effect of over 35% in size; note: potency is the fitted concentration of half-maximal effect
Method in brief: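 Wild-type CHO-K1 cells (1,500/well) treated with compound after 5 h plating; after 16 h at 37C, viability read as CellTiter-Fluor fluorescence following 1 h reagent incubation, in the same wells as the caspase read.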

[5] = Caspase-3/7 induction in CHO-K1 cells by small molecules, qHTS assay (AID 1346980); note: nearly all actives have a fitted effect of over 15% in size; note: potency is the fitted concentration of half-maximal effect
Method in brief: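 Wild-type CHO-K1 cells exposed to compounds for 17hr at 37 C, 5% CO2. Caspase-3/7 activity then measured by Caspase-Glo 3/7 luminescence after 30min at room temperature.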

[6] = Caspase-3/7 induction in HepG2 cells by small molecules, qHTS cell viability counter screen (AID 1346981); note: nearly all actives have a fitted effect of over 30% in size; note: potency is the fitted concentration of half-maximal effect
Method in brief: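 Cell viability is measured as a cytotoxicity counter screen alongside the Caspase-Glo 3/7 readout in identical wells. Wild-type HepG2 cells are treated with test compounds for 16 hr at 37 C before CellTiter-Fluor addition and a 1-hr incubation.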

[7] = target: Nuclear receptor subfamily 1 group I member 2 (Homo sapiens) (UniProt O75469); assay: Human pregnane X receptor (PXR) small molecule agonists, qHTS assay (AID 1346982); note: nearly all actives have a fitted effect of over 35% in size; note: potency is the fitted concentration of half-maximal effect
Method in brief: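 Cells: HepG2 stably carrying PXR-Luc. Medium held 5% charcoal-stripped FBS. Compounds in DMSO added after 5 hr plating, incubated 24 hr, then luminescence quantified with ONE-Glo.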

[8] = target: Cytochrome P450 2D6 (Homo sapiens) (UniProt P10635); assay: Cytochrome P450 Family 2 Subfamily D Member 6 (CYP2D6) small molecule antagonists: luciferase reporter qHTS assay (AID 1671196); note: nearly all actives have a fitted effect of over 50% in size; note: potency is the fitted concentration of half-maximal effect
Method in brief: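 Enzyme and proluciferin substrate were first combined with test chemical for 10 min at room temperature. Adding NADPH regeneration solution started a 1 h reaction, stopped with luciferin detection reagent and read by luminescence 20 min later.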

[9] = target: Cytochrome P450 2C19 (Homo sapiens) (UniProt P33261); assay: Cytochrome P450 Family 2 Subfamily C Member 19 (CYP2C19) small molecule antagonists: luciferase reporter qHTS assay (AID 1671197); note: nearly all actives have a fitted effect of over 65% in size; note: potency is the fitted concentration of half-maximal effect
Method in brief: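 P450-Glo CYP2C19 system: enzyme-substrate mix with compound 10 min at room temperature, then NADPH regeneration solution, 1 h at 37C. Proluciferin-to-luciferin conversion detected by luminescence after 20 min with detection reagent; ketoconazole as positive control.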

[10] = target: Cytochrome P450 2C9 (Homo sapiens) (UniProt P11712); assay: Cytochrome P450 Family 2 Subfamily C Member 9 (CYP2C9) small molecule antagonists: luciferase reporter qHTS assay (AID 1671198); note: nearly all actives have a fitted effect of over 50% in size; note: potency is the fitted concentration of half-maximal effect
Method in brief: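 P450-Glo proluciferin substrate with CYP2C9 enzyme; 10 min RT preincubation, then NADPH regeneration 1 h at 37C; luciferin detection reagent 20 min RT, luminescence in relative luminescence units.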

[11] = target: Cytochrome P450 1A2 (Homo sapiens) (UniProt P05177); assay: Cytochrome P450 Family 1 Subfamily A Member 2 (CYP1A2) small molecule antagonists: luciferase reporter qHTS assay (AID 1671199); note: nearly all actives have a fitted effect of over 50% in size; note: potency is the fitted concentration of half-maximal effect
Method in brief: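 Compounds were incubated with CYP1A2 and a luminogenic proluciferin substrate for 10 min at room temperature before the reaction was started with NADPH regeneration solution. After 1 h, detection reagent was added and light output, proportional to CYP activity, was recorded.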

[12] = target: Voltage-gated inwardly rectifying potassium channel KCNH2 (Homo sapiens) (UniProt Q12809); assay: Human Ether-a-go-go-Related Gene (hERG) channel small molecule antagonists: fluorescence cell-based qHTS assay (AID 1671200)
Method in brief: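 hERG-U2OS cells plated overnight at 37 C, loaded with FluxOR II dye 1 h at RT in dark; after 10 min, thallium stimulus added. Fluorescence (480/540 nm) read kinetically for 2 min at 1 s intervals.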

[13] = target: Cytochrome P450 3A4 (Homo sapiens) (UniProt P08684); assay: Cytochrome P450 Family 3 Subfamily A Member 4 (CYP3A4) small molecule antagonists: luciferase reporter qHTS assay (AID 1671201); note: nearly all actives have a fitted effect of over 50% in size; note: potency is the fitted concentration of half-maximal effect
Method in brief: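 P450-Glo CYP3A4 luminescent assay: compounds preincubated 10 min at room temperature with enzyme and proluciferin substrate, NADPH regeneration added, 1 h room-temperature reaction, stopped with luciferin detection reagent; luminescence read after 20 min. Ketoconazole positive control.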

[14] = target: Nuclear receptor subfamily 1 group I member 2 (Rattus norvegicus) (UniProt Q9R1A7); assay: Rat pregnane X receptor (rPXR) activation by small molecules, qHTS assay (AID 1346983); conditions: rPXR luciferase reporter cells, One-Glo luminescence, 24 h; max activation: active compounds read high; note: nearly all actives have a fitted effect of over 20% in size
Method in brief: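 Cell-based rPXR activation assay: rPXR cells, 2,000 per well, rested 5hr at 37 C, then exposed to compounds in DMSO for 24 hr at 37 C. Luciferase activity read by One-Glo luminescence after 30 min at room temperature.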

[15] = target: Nuclear receptor subfamily 1 group I member 2 (Homo sapiens) (UniProt O75469); assay: Human pregnane X receptor (PXR) activation by small molecules, qHTS assay (AID 1346985); note: nearly all actives have a fitted effect of over 40% in size
Method in brief: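 DPX-2 cells (HepG2 co-transfected with a PXR response element and a CYP3A4-promoter luciferase construct) were seeded at 2,000 per well, rested 5 hr at 37C, then exposed to DMSO-dissolved compounds for 24 hr. Activation was read as luciferase luminescence.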
% is set by controls: 0 for no effect and ±100 for the full control effect.

Chain of Cytochrome P450 2C9 (Homo sapiens) (P11712 whole entry, looked up): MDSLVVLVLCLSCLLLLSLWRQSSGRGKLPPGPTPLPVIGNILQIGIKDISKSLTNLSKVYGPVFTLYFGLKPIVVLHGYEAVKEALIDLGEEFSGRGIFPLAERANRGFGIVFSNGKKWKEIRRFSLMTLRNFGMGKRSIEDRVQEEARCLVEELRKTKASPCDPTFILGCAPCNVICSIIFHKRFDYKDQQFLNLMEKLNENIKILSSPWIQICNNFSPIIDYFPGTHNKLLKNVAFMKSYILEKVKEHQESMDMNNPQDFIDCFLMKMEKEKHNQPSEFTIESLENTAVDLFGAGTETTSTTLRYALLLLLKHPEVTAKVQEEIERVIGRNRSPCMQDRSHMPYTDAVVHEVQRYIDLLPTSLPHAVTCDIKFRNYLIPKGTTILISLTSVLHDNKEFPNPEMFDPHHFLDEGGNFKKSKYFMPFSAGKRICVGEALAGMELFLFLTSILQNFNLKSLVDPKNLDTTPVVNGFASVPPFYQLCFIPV
Chain of Cytochrome P450 2D6 (Homo sapiens) (P10635 whole entry, looked up): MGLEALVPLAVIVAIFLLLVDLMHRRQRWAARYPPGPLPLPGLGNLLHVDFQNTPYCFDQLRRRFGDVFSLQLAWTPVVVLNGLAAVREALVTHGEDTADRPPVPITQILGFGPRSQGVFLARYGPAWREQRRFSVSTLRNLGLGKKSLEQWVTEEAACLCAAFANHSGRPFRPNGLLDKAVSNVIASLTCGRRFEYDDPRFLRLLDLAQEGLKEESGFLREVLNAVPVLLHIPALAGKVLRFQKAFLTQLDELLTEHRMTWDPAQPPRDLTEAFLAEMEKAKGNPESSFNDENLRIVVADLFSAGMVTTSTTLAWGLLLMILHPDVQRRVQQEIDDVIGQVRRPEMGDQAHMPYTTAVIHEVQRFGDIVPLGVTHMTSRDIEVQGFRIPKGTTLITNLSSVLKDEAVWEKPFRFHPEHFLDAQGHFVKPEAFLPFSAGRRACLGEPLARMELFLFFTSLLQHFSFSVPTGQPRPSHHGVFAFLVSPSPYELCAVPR
Chain of Cytochrome P450 1A2 (Homo sapiens) (P05177 whole entry, looked up): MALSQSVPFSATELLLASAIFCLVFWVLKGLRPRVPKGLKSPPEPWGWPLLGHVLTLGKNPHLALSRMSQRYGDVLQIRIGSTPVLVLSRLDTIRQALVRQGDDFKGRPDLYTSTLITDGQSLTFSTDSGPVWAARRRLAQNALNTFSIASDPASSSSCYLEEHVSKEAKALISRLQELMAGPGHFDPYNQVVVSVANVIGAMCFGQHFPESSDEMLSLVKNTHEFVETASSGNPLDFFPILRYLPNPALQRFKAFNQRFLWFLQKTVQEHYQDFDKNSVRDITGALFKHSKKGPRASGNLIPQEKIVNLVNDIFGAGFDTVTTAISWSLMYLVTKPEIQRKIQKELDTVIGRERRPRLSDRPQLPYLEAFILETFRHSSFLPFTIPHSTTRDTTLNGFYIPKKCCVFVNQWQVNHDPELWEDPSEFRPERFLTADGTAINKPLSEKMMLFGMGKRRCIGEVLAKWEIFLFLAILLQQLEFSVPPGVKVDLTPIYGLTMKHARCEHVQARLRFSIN
Chain of Nuclear receptor subfamily 1 group I member 2 (Rattus norvegicus) (Q9R1A7 whole entry, looked up): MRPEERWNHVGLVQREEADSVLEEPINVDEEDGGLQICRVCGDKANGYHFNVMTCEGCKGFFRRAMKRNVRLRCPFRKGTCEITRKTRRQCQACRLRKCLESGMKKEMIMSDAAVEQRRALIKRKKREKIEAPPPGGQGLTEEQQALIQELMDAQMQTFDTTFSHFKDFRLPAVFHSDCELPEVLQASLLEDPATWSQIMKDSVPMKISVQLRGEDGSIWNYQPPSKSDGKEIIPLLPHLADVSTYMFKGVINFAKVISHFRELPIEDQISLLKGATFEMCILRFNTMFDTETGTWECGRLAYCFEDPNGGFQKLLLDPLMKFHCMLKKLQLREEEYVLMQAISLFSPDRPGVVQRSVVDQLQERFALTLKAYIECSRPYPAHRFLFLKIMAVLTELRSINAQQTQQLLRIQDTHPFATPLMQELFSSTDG
Chain of Cytochrome P450 2C19 (Homo sapiens) (P33261 whole entry, looked up): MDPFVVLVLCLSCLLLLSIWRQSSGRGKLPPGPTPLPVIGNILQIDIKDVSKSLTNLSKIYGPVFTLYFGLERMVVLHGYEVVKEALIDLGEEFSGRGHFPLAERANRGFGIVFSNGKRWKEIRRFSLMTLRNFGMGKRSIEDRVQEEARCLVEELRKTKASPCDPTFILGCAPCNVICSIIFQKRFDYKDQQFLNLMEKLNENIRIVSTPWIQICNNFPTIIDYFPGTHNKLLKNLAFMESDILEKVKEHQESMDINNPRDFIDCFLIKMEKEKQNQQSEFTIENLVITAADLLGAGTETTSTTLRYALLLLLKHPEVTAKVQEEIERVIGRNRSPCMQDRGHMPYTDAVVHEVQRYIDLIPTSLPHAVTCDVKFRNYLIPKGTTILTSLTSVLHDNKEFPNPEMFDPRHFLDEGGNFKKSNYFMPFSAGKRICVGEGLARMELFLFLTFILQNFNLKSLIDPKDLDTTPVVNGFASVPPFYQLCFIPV
Chain of Cytochrome P450 3A4 (Homo sapiens) (P08684 whole entry, looked up): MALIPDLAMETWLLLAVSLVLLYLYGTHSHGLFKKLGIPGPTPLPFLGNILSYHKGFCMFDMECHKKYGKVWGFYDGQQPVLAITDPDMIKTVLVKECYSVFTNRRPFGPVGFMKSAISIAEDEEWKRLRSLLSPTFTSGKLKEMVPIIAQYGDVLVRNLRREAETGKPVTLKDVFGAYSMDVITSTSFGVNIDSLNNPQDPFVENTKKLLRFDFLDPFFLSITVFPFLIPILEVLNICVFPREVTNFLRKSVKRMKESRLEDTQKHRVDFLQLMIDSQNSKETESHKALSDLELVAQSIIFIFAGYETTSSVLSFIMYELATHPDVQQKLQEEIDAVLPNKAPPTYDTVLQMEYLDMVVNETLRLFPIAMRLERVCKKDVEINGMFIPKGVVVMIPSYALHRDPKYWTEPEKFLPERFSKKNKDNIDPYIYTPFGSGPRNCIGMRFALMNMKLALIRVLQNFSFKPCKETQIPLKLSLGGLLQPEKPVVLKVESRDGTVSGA
Chain of Nuclear receptor subfamily 1 group I member 2 (Homo sapiens) (O75469 whole entry, looked up): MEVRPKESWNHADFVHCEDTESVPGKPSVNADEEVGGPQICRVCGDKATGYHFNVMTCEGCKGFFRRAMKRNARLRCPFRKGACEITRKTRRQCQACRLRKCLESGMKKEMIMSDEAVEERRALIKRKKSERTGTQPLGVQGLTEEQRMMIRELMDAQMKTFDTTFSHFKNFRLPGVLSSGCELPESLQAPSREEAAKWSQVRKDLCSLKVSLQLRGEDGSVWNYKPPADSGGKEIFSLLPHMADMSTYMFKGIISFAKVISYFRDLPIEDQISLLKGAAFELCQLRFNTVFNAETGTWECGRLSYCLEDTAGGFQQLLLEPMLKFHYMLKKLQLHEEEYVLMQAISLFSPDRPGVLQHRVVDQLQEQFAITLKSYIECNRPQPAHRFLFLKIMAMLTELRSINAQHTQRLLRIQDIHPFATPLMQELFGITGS
Chain of Thyrotropin-releasing hormone receptor (Homo sapiens) (P34981 whole entry, looked up): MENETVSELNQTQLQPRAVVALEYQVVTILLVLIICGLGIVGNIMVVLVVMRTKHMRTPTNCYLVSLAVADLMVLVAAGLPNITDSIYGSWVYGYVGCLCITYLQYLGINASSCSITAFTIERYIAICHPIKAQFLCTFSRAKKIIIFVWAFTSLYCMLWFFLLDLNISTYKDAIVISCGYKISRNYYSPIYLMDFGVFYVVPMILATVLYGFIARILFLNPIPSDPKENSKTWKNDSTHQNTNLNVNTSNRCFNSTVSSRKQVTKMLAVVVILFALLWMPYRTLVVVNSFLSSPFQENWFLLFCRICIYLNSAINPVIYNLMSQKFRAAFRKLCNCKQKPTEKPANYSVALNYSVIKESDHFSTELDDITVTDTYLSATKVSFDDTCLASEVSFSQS
Chain of Voltage-gated inwardly rectifying potassium channel KCNH2 (Homo sapiens) (Q12809 whole entry, looked up): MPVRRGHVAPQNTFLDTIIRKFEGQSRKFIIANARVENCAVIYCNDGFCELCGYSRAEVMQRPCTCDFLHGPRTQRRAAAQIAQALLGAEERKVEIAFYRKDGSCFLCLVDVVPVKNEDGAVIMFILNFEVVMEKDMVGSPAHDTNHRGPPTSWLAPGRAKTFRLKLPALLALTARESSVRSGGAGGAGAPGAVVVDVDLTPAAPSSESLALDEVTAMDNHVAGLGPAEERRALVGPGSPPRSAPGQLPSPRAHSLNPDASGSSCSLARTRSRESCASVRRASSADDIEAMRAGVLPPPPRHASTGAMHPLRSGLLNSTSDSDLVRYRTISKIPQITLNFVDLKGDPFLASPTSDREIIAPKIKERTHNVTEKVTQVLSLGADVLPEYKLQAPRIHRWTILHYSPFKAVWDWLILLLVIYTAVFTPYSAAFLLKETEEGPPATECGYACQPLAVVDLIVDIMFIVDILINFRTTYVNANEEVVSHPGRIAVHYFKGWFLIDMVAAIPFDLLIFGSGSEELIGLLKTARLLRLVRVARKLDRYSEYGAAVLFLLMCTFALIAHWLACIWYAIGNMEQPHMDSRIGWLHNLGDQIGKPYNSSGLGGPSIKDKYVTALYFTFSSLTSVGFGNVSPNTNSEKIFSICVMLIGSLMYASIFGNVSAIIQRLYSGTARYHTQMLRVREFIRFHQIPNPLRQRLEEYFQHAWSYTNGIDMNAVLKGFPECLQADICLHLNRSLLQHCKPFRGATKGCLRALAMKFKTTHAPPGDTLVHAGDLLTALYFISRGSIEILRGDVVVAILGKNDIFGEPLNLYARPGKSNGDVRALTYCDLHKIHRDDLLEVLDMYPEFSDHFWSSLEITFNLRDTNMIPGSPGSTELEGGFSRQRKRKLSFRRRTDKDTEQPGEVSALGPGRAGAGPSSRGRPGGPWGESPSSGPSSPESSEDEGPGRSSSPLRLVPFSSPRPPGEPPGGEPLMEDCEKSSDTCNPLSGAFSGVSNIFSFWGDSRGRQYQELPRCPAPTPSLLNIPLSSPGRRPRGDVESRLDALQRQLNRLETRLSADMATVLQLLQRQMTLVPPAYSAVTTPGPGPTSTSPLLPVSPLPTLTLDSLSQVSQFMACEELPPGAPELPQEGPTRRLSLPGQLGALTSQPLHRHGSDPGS

O=C(O)c1cccc(C(=O)O)c1C(=O)O
inactive: outcome [1] | Potency [2] | Potency [3] | Potency [4] | Potency [5] | Potency [6] | Potency [7] | Potency [10] | Potency [11] | Potency [12] | Potency [13]
active: Potency [8] 40.3 µM | Potency [9] 71.7 µM

O=C(O)COCC(=O)O
inactive: outcome [1] | Potency [2] | Potency [3] | Potency [4] | Potency [5] | Potency [6] | Potency [7] | Potency [8] | Potency [9] | Potency [11] | Potency [12] | Potency [13]

C1CCN(CN2CCCCC2)CC1
inactive: outcome [1] | Potency [2] | Potency [3] | Potency [4] | Potency [5] | Potency [6] | Potency [7] | Potency [9] | Potency [10] | Potency [11] | Potency [12] | Potency [13]
active: Potency [8] 7.1 µM

COc1ccc(C(=O)Nc2ccccc2)cc1[N+](=O)[O-]
active: Potency [7] 30.9 µM | Potency [8] 40.2 µM | Potency [9] 35.9 µM | Potency [10] 35.9 µM | Potency [11] 5.68 µM | Potency [13] 35.9 µM
inactive: outcome [1] | Potency [2] | Potency [3] | Potency [4] | Potency [5] | Potency [6] | Potency [12]

CC(C)C[C@H](NC(=O)[C@H](Cc1ccccc1)NC(=O)c1cnccn1)B(O)O
active: Potency [2] 0.0422 µM | Potency [3] 0.211 µM | Potency [4] 0.0168 µM | Potency [5] 0.0067 µM | Potency [6] 0.0841 µM | Potency [7] 0.0084 µM | Potency [9] 34.7 µM | Potency [11] 24.5 µM
inactive: outcome [1] | max activation [14] -18.4% and -17.1% | Potency [15] | Potency [8] | Potency [12]

NCCOCCOCCN
active: Potency [8] 25.2 µM
inactive: outcome [1] | Potency [2] | Potency [3] | Potency [4] | Potency [5] | Potency [6] | Potency [7] | Potency [9] | Potency [10] | Potency [12] | Potency [13]

COc1ccnc2c1CCCCC2S(=O)c1nc2ccccc2[nH]1 (stereo not given)
active: Potency [7] 29.8 µM | Potency [8] 0.436 µM | Potency [9] 8.71 µM | Potency [10] 12.3 µM | Potency [11] 13.8 µM
inactive: outcome [1] | Potency [2] | Potency [3] | Potency [4] | Potency [5] | Potency [6] | Potency [12]

COc1ccc(C(=O)c2ccc(C)cc2)c(O)c1
inactive: outcome [1] | Potency [2] | Potency [3] | Potency [4] | Potency [5] | Potency [6] | max activation [14] -1.42% | Potency [13]
active: Potency [7] 11 µM | Potency [8] 40.4 µM | Potency [9] 5.08 µM | Potency [10] 22.7 µM | Potency [11] 20.2 µM

Nc1ncnc2c1ncn2[C@@H]1O[C@H](CO)[C@@H](O)[C@H]1O
inactive: outcome [1] | Potency [2] | Potency [3] | Potency [4] | Potency [5]

CCCCCCCCCC(C)C=O (stereo not given)
inactive: outcome [1] | Potency [2] | Potency [3] | Potency [4] | Potency [5] | Potency [6] | Potency [8] | Potency [9] | Potency [12] | Potency [13]
active: Potency [7] 48.6 µM | Potency [10] 44.8 µM

COc1ccc(CN(CCN(C)C)c2ncccn2)cc1
inactive: outcome [1] | Potency [2] | Potency [3] | Potency [4] | Potency [5] | Potency [6] | Potency [7] | max activation [14] -0.0529% | Potency [15] | Potency [10] | Potency [13]
active: Potency [8] 0.692 µM | Potency [9] 21.9 µM

O=C(Nc1ccc2c(c1)Cc1ccccc1-2)C(F)(F)F
active: Potency [7] 34.4 µM | Potency [9] 17.8 µM | Potency [10] 5.03 µM | Potency [11] 3.56 µM
inactive: outcome [1] | Potency [2] | Potency [3] | Potency [4] | Potency [5] | Potency [6] | Potency [8] | Potency [12] | Potency [13]

O=C(c1ccco1)N1CCNCC1
inactive: outcome [1] | Potency [2] | Potency [3] | Potency [4] | Potency [5] | Potency [6] | Potency [7] | Potency [8] | Potency [9] | Potency [10] | Potency [11] | Potency [13]

Cc1c(Cl)cccc1[N+](=O)[O-]
inactive: outcome [1] | Potency [2] | Potency [3] | Potency [4] | Potency [5] | Potency [6] | Potency [7] | Potency [8] | Potency [9] | Potency [10] | Potency [11] | Potency [12]

Cc1ccc2c(Cl)cc(Cl)c(O)c2n1
inactive: outcome [1] | Potency [2] | Potency [3] | Potency [4] | Potency [5] | Potency [6] | Potency [7] | Potency [8] | Potency [9] | Potency [10] | Potency [12]

CCOc1ccc2c(c1)C(C)CC(C)(C)N2 (stereo not given)
inactive: outcome [1] | Potency [2] | Potency [3] | Potency [4] | Potency [5] | Potency [6] | Potency [12]
active: Potency [7] 34.4 µM | Potency [8] 11.2 µM | Potency [9] 1.26 µM | Potency [10] 14.2 µM | Potency [11] 35.6 µM | Potency [13] 7.96 µM

OCCCO
inactive: outcome [1] | Potency [2] | Potency [3] | Potency [4] | Potency [5] | Potency [6] | Potency [7] | Potency [8] | Potency [9] | Potency [10] | Potency [11] | Potency [12]

CCCOC(C)=O
inactive: outcome [1] | Potency [2] | Potency [3] | Potency [4] | Potency [5] | Potency [6] | Potency [7] | Potency [8] | Potency [9] | Potency [10] | Potency [11] | Potency [12] | Potency [13]

C=CC(=O)OCCCCCCCCCC
inactive: outcome [1] | Potency [2] | Potency [3] | Potency [4] | Potency [5] | Potency [6] | Potency [7] | Potency [8] | Potency [9] | Potency [10] | Potency [11] | Potency [12] | Potency [13]

Reference: PubChem BioAssay (Tox21)
